Data as given in PubChem BioAssay (NCI).
This is part of a sample that, as a whole, favours compounds with a hit. Of some 79,000 tested, about 15% had one in any assay. Activity calls are given as the source filed them. No stated cut-off is given here; in the data, active means growth inhibition above about 70%; inactive means the rest.

Tests used:
[1] = NCI Yeast Anticancer Drug Screen. Data for the rad52 strain (AID 147);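 further: 0% = growth of vehicle-treated control cultures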; conditions: S. cerevisiae rad52 mutant growth inhibition, stronger effect = higher value
Method in brief: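 Read-out: growth inhibition versus vehicle-treated controls. Cells were a DNA repair-deficient yeast strain treated with compounds.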

[2] = NCI Yeast Anticancer Drug Screen. Data for the wt1 strain (AID 149);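 further: 0% = growth of vehicle-treated wt1 cultures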; conditions: S. cerevisiae wt1 strain (SPY 50644) growth inhibition, stronger effect = higher value
Method in brief: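 Readout: yeast growth inhibition, normalised to vehicle controls, in the wt1 strain exposed to test compounds.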

[3] = NCI Yeast Anticancer Drug Screen. Data for the rad50EPP+ strain (AID 151);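 further: 0% = growth of vehicle-treated control cultures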; conditions: S. cerevisiae rad50 mutant strain, stronger effect = higher value
Method in brief: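 Growth inhibition read against vehicle controls in rad50EPP+ yeast, a strain altered in DNA damage repair, after compound exposure.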

[4] = NCI Yeast Anticancer Drug Screen. Data for the rad50 strain (AID 155);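 further: 0% = growth of vehicle-only cultures of the same strain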; conditions: S. cerevisiae rad50 strain growth inhibition, stronger effect = higher value
Method in brief: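 Compounds were tested on a yeast strain with an engineered DNA damage repair alteration; the reported value is growth inhibition normalised to vehicle treatment.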

[5] = NCI Yeast Anticancer Drug Screen. Data for the mec2-1 strain (AID 157); conditions: S. cerevisiae mec2-1 strain, stronger effect = higher value
Method in brief: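 Yeast mec2-1 mutant treated with compound. Readout: growth inhibition vs vehicle controls.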

[6] = NCI Yeast Anticancer Drug Screen. Data for the rad14 strain (AID 159);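 further: 0% = growth of vehicle-treated control cultures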; conditions: S. cerevisiae rad14 strain growth inhibition, stronger effect = higher value
Method in brief: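 Compound-treated yeast with a defined DNA-repair lesion; growth inhibition normalised to vehicle-treated cultures.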

[7] = NCI Yeast Anticancer Drug Screen. Data for the sgs1 mgt1 strain (AID 161);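 further: 0% = growth of cultures given vehicle only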; conditions: S. cerevisiae sgs1 mgt1 strain, stronger effect = higher value
Method in brief: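 Test agents were incubated with a DNA-repair-mutant yeast strain. Growth was then read and compared against vehicle-treated controls.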

[8] = NCI Yeast Anticancer Drug Screen. Data for the CLN2oe strain (AID 163);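 further: 0% = growth of vehicle-only control cultures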; conditions: S. cerevisiae CLN2oe strain, stronger effect = higher value
Method in brief: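 Read-out: yeast growth inhibition, expressed relative to vehicle-only controls. The strain bears an engineered cell-cycle alteration.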

[9] = NCI Yeast Anticancer Drug Screen. Data for the cln2 rad14 strain (AID 165);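 further: 0% = growth equal to vehicle treated cultures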; conditions: S. cerevisiae cln2 rad14 strain, stronger effect = higher value
Method in brief: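 cln2 rad14 yeast strain; compound exposure; growth inhibition read vs vehicle controls.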

[10] = NCI Yeast Anticancer Drug Screen. Data for the bub3 strain (AID 167); conditions: S. cerevisiae bub3 mutant strain, stronger effect = higher value
Method in brief: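 Growth of a checkpoint-deficient yeast mutant is measured after compound exposure. Values represent inhibition relative to vehicle.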

[11] = NCI Yeast Anticancer Drug Screen. Data for the wt2 strain (AID 169);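 further: 0% = growth of vehicle-treated yeast cultures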; conditions: S. cerevisiae wt2 strain growth inhibition, stronger effect = higher value
Method in brief: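 Read-out: growth inhibition versus vehicle-treated control cultures after compound exposure of the yeast strain.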

[12] = NCI Yeast Anticancer Drug Screen. Data for the sgs1 strain (AID 173);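 further: 0% = growth of vehicle-only control cultures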; conditions: S. cerevisiae sgs1 mutant, stronger effect = higher value
Method in brief: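 Read-out: yeast growth inhibition relative to vehicle controls, following compound exposure of a strain with a defined DNA repair/cell cycle alteration.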

[13] = NCI Yeast Anticancer Drug Screen. Data for the mlh1 rad18 strain (AID 175); conditions: S. cerevisiae mlh1 rad18 strain growth inhibition, stronger effect = higher value
Method in brief: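 Yeast w/ defined DNA-repair lesions; compound exposure; growth vs vehicle controls → % inhibition.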

[14] = NCI Yeast Anticancer Drug Screen. Data for the rad18 strain (AID 177); conditions: S. cerevisiae rad18 mutant growth inhibition, stronger effect = higher value
Method in brief: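 Readout: growth inhibition vs vehicle controls. Cells: genetically altered yeast strain, DNA repair defect.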

[15] = at 5.0 µM (retest, dose inferred, filed as 0.5)
[16] = at 50.0 µM (retest, dose inferred, filed as 5.0)

Measured: growth inhibition

O=C(Nc1ccc2c(c1)Cc1c-2ccc([N+](=O)[O-])c1F)C(F)(F)F
inactive: [1]; at 1.2 µM 4% | [1]; at 3.7 µM 4% | [1]; at 11.0 µM 5% | [1]; at 33.0 µM 5% | [1]; at 100.0 µM 3% | [2]; at 1.2 µM 2% | [2]; at 3.7 µM 3% | [2]; at 11.0 µM 7% | [2]; at 33.0 µM 4% | [2]; at 100.0 µM 3% | [3]; at 1.2 µM 9% | [3]; at 3.7 µM 0% | [3]; at 11.0 µM 6% | [3]; at 33.0 µM 11% | [3]; at 100.0 µM 20% | [4]; at 1.2 µM 2% | [4]; at 3.7 µM 4% | [4]; [15] 2% | [4]; at 11.0 µM 4% | [4]; at 33.0 µM 3% | [4]; [16] 11% | [4]; at 50.0 µM 2.95% | [4]; at 100.0 µM 4% | [5]; at 1.2 µM -1% | [5]; at 3.7 µM 0% | [5]; [15] -17% | [5]; at 11.0 µM -1% | [5]; at 33.0 µM 1% | [5]; [16] -11% | [5]; at 50.0 µM 1.35% | [5]; at 100.0 µM 2% | [6]; at 1.2 µM 1% | [6]; at 3.7 µM 1% | [6]; at 11.0 µM 0% | [6]; at 33.0 µM 2% | [6]; at 100.0 µM 2% | [7]; [15] 23% | [7]; [16] 19% | [7]; at 50.0 µM -3.05% | [8]; at 1.2 µM -2% | [8]; at 3.7 µM -3% | [8]; at 11.0 µM -4% | [8]; at 33.0 µM -11% | [8]; at 100.0 µM -4% | [9]; [15] 4% | [9]; [16] 7% | [9]; at 50.0 µM -10.7% | [10]; at 1.2 µM -2% | [10]; at 3.7 µM 1% | [10]; [15] -4% | [10]; at 11.0 µM 1% | [10]; at 33.0 µM 1% | [10]; [16] 12% | [10]; at 50.0 µM 8.35% | [10]; at 100.0 µM -4% | [11]; at 1.2 µM 2% | [11]; at 3.7 µM 0% | [11]; at 11.0 µM 2% | [11]; at 33.0 µM 2% | [11]; at 100.0 µM 0% | [12]; at 1.2 µM 1% | [12]; at 3.7 µM 3% | [12]; at 11.0 µM -1% | [12]; at 33.0 µM 1% | [12]; at 100.0 µM 3% | [13]; [15] 62% | [13]; at 50.0 µM 18.4% | [14]; at 1.2 µM 4% | [14]; at 3.7 µM 0% | [14]; at 11.0 µM -25% | [14]; at 33.0 µM 5% | [14]; at 100.0 µM 9%
active: [13]; [16] 79%
